Results on 20 compounds are retold here after PubChem BioAssay (NCI).

The nature of experiment [1]: NCI Yeast Anticancer Drug Screen. Data for the rad50 strain (AID 155).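 Note: 0% = growth of vehicle-only cultures of the same strain.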 To be noted: S. cerevisiae rad50 strain growth inhibition; at 50.0 µM; active compounds read high. The method in brief:
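Genetically altered yeast (DNA repair pathway); compound treatment; growth inhibition vs vehicle ctrl.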

Experiment [2] can be described thus: NCI Yeast Anticancer Drug Screen. Data for the mec2-1 strain (AID 157). To be noted: S. cerevisiae mec2-1 strain, at 50.0 µM, active compounds read high. The method in brief:
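mec2-1 yeast strain, carrying an alteration in DNA damage repair or cell cycle control, was exposed to compounds; growth inhibition was measured relative to vehicle-treated controls.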

Experiment [3] can be described thus: NCI Yeast Anticancer Drug Screen. Data for the sgs1 mgt1 strain (AID 161).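 Note: 0% = growth of cultures given vehicle only.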 To be noted: S. cerevisiae sgs1 mgt1 strain, at 50.0 µM, active compounds read high. The procedure, abridged:
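This yeast growth screen uses a strain with defined DNA-repair lesions; compound-treated growth is compared with vehicle-treated growth.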

Experiment [4] in a line: NCI Yeast Anticancer Drug Screen. Data for the cln2 rad14 strain (AID 165).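 Note: 0% = growth equal to vehicle treated cultures.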 The conditions noted are these: S. cerevisiae cln2 rad14 strain, at 50.0 µM, active compounds read high. The method in brief:
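Yeast carrying cln2 and rad14 alterations (cell cycle control and DNA damage repair) were exposed to compounds. Growth inhibition was measured against vehicle-treated controls.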

Experiment [5] can be described thus: NCI Yeast Anticancer Drug Screen. Data for the bub3 strain (AID 167). The conditions noted are these: S. cerevisiae bub3 mutant strain, at 50.0 µM, active compounds read high. The method in brief: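 Yeast carrying a defined mutation is treated with each compound, and growth is compared with that of vehicle-exposed cells to give inhibition.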
Experiment [6] in a line: NCI Yeast Anticancer Drug Screen. Data for the mlh1 rad18 strain (AID 175). To be noted: S. cerevisiae mlh1 rad18 strain growth inhibition; at 50.0 µM; active compounds read high. The procedure, abridged: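 Growth inhibition of the yeast strain was measured after compound exposure and expressed relative to vehicle-treated controls. The strain carries defined defects in DNA damage repair.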

Structures are written as SMILES. About 79,000 compounds went through this panel and 15% of them were active in at least one assay; those are over-represented in the sample as a whole. Values without a mark were called inactive. Activity calls are given as the source filed them. Cut-off read from the data, not from the text of the source: active = growth inhibition above about 70%; inactive = the rest.

As for `O=C(Nc1cccc(Cl)c1)Oc1ccc(S(=O)(=O)F)cc1Cl`, the growth inhibition in experiment [1] is 92.3% (active); in experiment [2] it was 94.7% (active); in experiment [3] it was 95.7% (active); in experiment [4] it was 91.2% (active); in experiment [5], 90.9% (active); in experiment [6], 94.8% (active).

In the case of `NC(=O)CCC(NC(=O)Cc1ccccc1)C(=O)O` (stereo not given) (tested in a mixture with another compound), the growth inhibition in experiment [1] was -4.45%; in experiment [2] it was -14.1%; in experiment [3] it was 0.25%; in experiment [4], -29.9%; in experiment [5], -9.65%; in experiment [6] it was 8.95%.

Turning to `CCCCOP(=O)(OCCCC)SCl`, the growth inhibition was -9.4% in experiment [1]; 1.7% in experiment [2]; 3.2% in experiment [3]; 13.9% in experiment [4]; -11.1% in experiment [5]; 6% in experiment [6].

For `CC(=O)OCC1OC(n2ncc3c(N4CC4)ncnc32)C(OC(C)=O)C1OC(C)=O` (stereo not given), the growth inhibition in experiment [1] was 7.7%; in experiment [2] it was -12.6%; in experiment [3], -21.3%; in experiment [4], 6.65%; in experiment [5], 1.45%; in experiment [6], 4.25%.

For `CCN1CCOC(CC)(c2cc(Cl)cc(Cl)c2Cl)C1` (stereo not given), the growth inhibition in experiment [1] was 6.35%; in experiment [2], 20.4%; in experiment [3], 8.4%; in experiment [4], 13.2%; in experiment [5], 4.3%; in experiment [6] it was 20.4%.

For `ClCCN(CCCl)c1cc(Cl)ccc1Oc1ccccc1`, the growth inhibition was -35.8% in experiment [1]; -4.3% in experiment [2]; 1.25% in experiment [3]; -42% in experiment [4]; 18.9% in experiment [5]; -1.55% in experiment [6].

For the compound `SCc1ccccc1.[Cu+2]`, the growth inhibition was -1.4% in experiment [1]; -15.9% in experiment [2]; -0.45% in experiment [3]; -35.1% in experiment [4]; -50.7% in experiment [5]; -2.75% in experiment [6].

`CN(C)C(=O)C(CC[N+](C)(C)C)(c1ccccc1)c1ccccc1`: the growth inhibition in experiment [1] was 8.65%; in experiment [2] it was 5.5%; in experiment [3] it was 5.55%; in experiment [4], 24.7%; in experiment [5], -3.9%; in experiment [6] it was -10.1%.

As to `C[N+]1(C)CCCC1c1cccnc1` (stereo not given), the growth inhibition in experiment [1] is 42.8%; in experiment [2], 7.35%; in experiment [3] it was -2.45%; in experiment [4] it was -15.2%; in experiment [5] it was 14.4%; in experiment [6], 29.9%.

In the case of `COc1c2occc2c(CCl)c2ccc(=O)oc12`, the growth inhibition was 26.6% in experiment [1]; 11.2% in experiment [2]; 14.3% in experiment [3]; 24.4% in experiment [4]; 5.8% in experiment [5]; 28.1% in experiment [6].

Consider `O=C(O)C(CSC(c1ccccc1)(c1ccccc1)c1ccccc1)N1C(=O)c2ccccc2C1=O` (stereo not given), for which the growth inhibition in experiment [1] is 98.8% (active); in experiment [2], 99.2% (active); in experiment [3], 99.3% (active); in experiment [4], 96.8% (active); in experiment [5], 98.8% (active); in experiment [6], 99% (active).

In the case of `SCCS`, the growth inhibition in experiment [1] is -20.1%; in experiment [2], -5.2%; in experiment [3], -14.6%; in experiment [4], -5.6%; in experiment [5], -27.7%; in experiment [6] it was -25.7%.

As for `CC(=O)C1=C(O)C2C3c4c[nH]c5cccc(c45)CC3C(C)(C)N2C1=O` (stereo not given), the growth inhibition in experiment [1] is 22.6%; in experiment [2], -11%; in experiment [3] it was 23.9%; in experiment [4] it was -12.8%; in experiment [5], 15%; in experiment [6], 21.8%.

In the case of `Oc1cc(N2CC2)c(O)cc1N1CC1`, the growth inhibition in experiment [1] was 12.8%; in experiment [2] it was 13.9%; in experiment [3], 11.2%; in experiment [4], -42.6%; in experiment [5] it was -1.75%; in experiment [6], 11.4%.

With `CC(C)NCc1ccccc1`, the growth inhibition in experiment [1] was -4.25%; in experiment [2] it was -12.3%; in experiment [3] it was 19.5%; in experiment [4], 9.8%; in experiment [5], 7.35%; in experiment [6], -6.05%.

With `CCCOC(=O)CCl`, the growth inhibition in experiment [1] was 15.4%; in experiment [2], 15.2%; in experiment [3], 30.1%; in experiment [4] it was 5.25%; in experiment [5] it was 5.15%; in experiment [6], 20.3%.

Regarding `COc1cc(C2c3cc4c(cc3OC(C)(O)C2C)OCO4)cc(OC)c1OC` (stereo not given), the growth inhibition in experiment [1] was 8.8%; in experiment [2], -1.15%; in experiment [3], 9.85%; in experiment [4] it was -25.4%; in experiment [5] it was -16.9%; in experiment [6], 15.2%.

With `C=CC[As+](c1cccc2ccccc12)(c1cccc2ccccc12)c1cccc2ccccc12`, the growth inhibition in experiment [1] is -61.5%; in experiment [2] it was -14.1%; in experiment [3], -15.1%; in experiment [4], -33.4%; in experiment [5], 5.15%; in experiment [6], -11.5%.

With `Oc1ccccc1C=NC1CCCCC1N=Cc1ccccc1O.[Ni]` (stereo not given), the growth inhibition was 18.7% in experiment [1]; 4.05% in experiment [2]; 7.9% in experiment [3]; -8.6% in experiment [4]; -0.55% in experiment [5]; -10.4% in experiment [6].

Consider `CN(C)C1(c2ccc3ccccc3c2)CSC1`, for which the growth inhibition in experiment [1] was -0.4%; in experiment [2] it was -16.6%; in experiment [3] it was 0.55%; in experiment [4], -16.2%; in experiment [5], -29.8%; in experiment [6], 2.25%.
